# CBFb RUNX1 block: blocks binding between human CBF-beta and RUNX1; Q01196+Q13951; AlphaScreen CBFb-His/RUNX1-biotin binding, biochemical; Potency, µM (doses to about 59.8 µM), hits mostly inhibitors; 230,000 tested, under 10 active; active = well fitted curve in the direction sought with a large enough effect; inconclusive = small, poorly fitted or top-dose-only effect, or effect the other way, or another doubt; inactive = no such curve, though single readings can be large or run the other way
#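 AlphaScreen binding: CBFb-His and RUNX1-biotin (30 nM each) preincubated 20 min, compound added for 15 min, then nickel and streptavidin beads for 90 min, all at room temperature. Disruption of the interaction by any mechanism counts as activity.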
# Rango complex inh: Rango-importin beta binding inhibition; Q14974; Rango CFP/YFP FRET sensor + importin beta, 45 min; Potency, µM (doses to about 92.2 µM); 0.031% of 340,000 active; AID 540263; also: nearly all actives have a fitted effect of over 15% in size
#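 FRET biosensor (snurportin 1 IBB flanked by EYFP and cerulean), 50 nM, with compound 5 min, then 0.125 microM importin beta in PBS, 1 mM DTT, 0.02% Tween-20, 0.1% BSA. CFP/YFP ratio read after 45 min at room temperature; pre-read flags interference.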
# ClpP mod: qHTS Assay for Activators of ClpP; 1.9% of 340,000 active; Potency, µM (doses to about 57.5 µM); purified B. subtilis ClpP, FRET peptide cleavage, 20 min; active = well fitted falling curve with a large enough effect; inconclusive = small, poorly fitted or top-dose-only effect; inactive = no such curve, though single readings can be large or run the other way; also: the source files actives as falling curves though it sought activators and does not explain the sign; nearly all actives have a fitted effect of over 65% in size
# Target sequence (P80244 whole entry, looked up): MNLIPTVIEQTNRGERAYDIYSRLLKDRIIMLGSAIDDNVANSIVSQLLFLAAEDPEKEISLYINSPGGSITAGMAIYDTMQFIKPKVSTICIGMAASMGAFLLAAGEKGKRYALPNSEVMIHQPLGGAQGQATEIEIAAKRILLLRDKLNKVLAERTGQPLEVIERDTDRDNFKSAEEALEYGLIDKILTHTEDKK
#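 ClpP 10 microg/mL final, pH 8 Tris/KCl buffer with BSA, glycerol, Tween-20; compound pinned in; FRET-FV substrate; RT 20 min; Ex320/Em430; ΔFRET vs ADEP 5.8 microM, DMSO, no enzyme.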
# MBNL1-CUG inh: MBNL1-poly(CUG) RNA binding inhibition | AID 2675 | TR-FRET MBNL1-His/biotin-(CUG)12 binding, 665/545 ratio | Potency, µM (highest dose often 57.5 µM), usual class: inhibitors | 0.036% of 280,000 active; active = well fitted inhibition curve with a large enough effect in the signal ratio, with a control signal flat, not every such curve was filed as active; inconclusive = small, poorly fitted or top-dose-only effect, or effect the other way, or a change in a side signal; inactive = no such curve, though single readings can be large or run the other way; the % refers to the signal ratio
# Target sequence (Q9NR56 whole entry, looked up): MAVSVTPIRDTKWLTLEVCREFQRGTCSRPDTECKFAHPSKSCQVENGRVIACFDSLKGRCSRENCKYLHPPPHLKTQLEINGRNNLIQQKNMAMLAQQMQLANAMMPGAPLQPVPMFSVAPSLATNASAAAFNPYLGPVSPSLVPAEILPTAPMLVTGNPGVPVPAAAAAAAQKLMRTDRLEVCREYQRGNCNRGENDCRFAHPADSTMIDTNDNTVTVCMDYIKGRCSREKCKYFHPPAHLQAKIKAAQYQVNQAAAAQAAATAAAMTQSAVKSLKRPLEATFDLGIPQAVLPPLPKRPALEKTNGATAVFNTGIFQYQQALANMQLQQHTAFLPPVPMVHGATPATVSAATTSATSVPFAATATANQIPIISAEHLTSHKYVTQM
#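 TR-FRET readout: Ex 340 nm, 665/545 nm emission ratio, normalized to buffer-only (basal) and MBNL1-(CUG)12 controls. Complex of MBNL1-His with Biotin-(CUG)12, compounds 92 nM–58 uM, incubated 60 min at room temperature.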
# Rango release inh: prevents RanGTP from dissociating the Rango-importin beta complex; O95149+P62826; Biochemical FRET Rango-importin beta, RanGTP-induced dissociation; Potency, µM (doses to about 46.1 µM); 0.071% of 340,000 active; AID 540253; also: nearly all actives have a fitted effect of over 45% in size
#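 Compounds preincubate 5 min with complex of recombinant Rango and importin beta in PBS with 1 mM DTT. Ran (0.6 uM) loaded with 2 mM GTP plus 0.2 uM RCC1 starts dissociation; FRET is recorded 45 min later.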
# A number is an active result; - = inactive; ? = inconclusive; . = no result shown; ! = not confirmed by another sample. The full list was thinned out, with hits kept by preference. Unless noted, calls follow the shape of the full dose curve.
SMILES,CBFb RUNX1 block,Rango complex inh,ClpP mod,MBNL1-CUG inh,Rango release inh
N#CC1(C#N)C(c2ccccc2)OC23CCCCCC2C1(C#N)C(=N)O3 (stereo unspecified),-,?,32µM,-,?
CCNC(=O)N1c2ccc(OC)cc2C(C)=CC1(C)C,-,?,32µM,-,?
COc1ccc(C(CNC(=O)C(C)Oc2ccc(Br)cc2)N2CCOCC2)cc1 (stereo unspecified),.,-,28.2µM,.,-
CCn1c(SC(C)C(=O)Nc2ccc(C)cc2)nnc1-c1ccccc1 (stereo unspecified),.,.,-,.,.
Cc1ccc(O)c(CC(C)C)n1,-,-,3.5µM,-,-
Cc1ccc(NC(=O)c2cc3cc(OC(F)(F)F)ccc3[nH]2)cc1,-,-,-,.,-
CCOCCCNC(=O)C(c1ccc(C)cc1)N(Cc1ccc2c(c1)OCO2)C(=O)c1ccccc1O (stereo unspecified),.,.,-,.,.
CCc1ccc(OCC(=O)Nc2ccc(-c3cc4ccccc4oc3=O)c(OC)c2)cc1,?,-,35.5µM,-,-
COc1cc(-c2noc(-c3ccc(N4CCOCC4)c([N+](=O)[O-])c3)n2)cc(OC)c1OC,.,.,-,.,.
Cc1ccc(-n2nc(CO)c(C(=O)NCCCc3ccccc3)n2)cc1C,.,.,32µM,.,.
COc1ccc(C(=O)C[n+]2cccc3cc(C)ccc32)cc1,.,-,.,?,-
COc1ccc(CCN(C)C(=O)CSc2nnc(C3CC3)n2N)cc1OC,.,-,25µM,.,-
Cc1ccc(S(=O)(=O)NCc2ccc(C(=O)N3CCc4ccccc4C3)cc2)cc1,-,-,28µM,.,-
OC(c1ccc(OCc2ccccc2)cc1)c1nnc(-c2ccccc2)o1 (stereo unspecified),-,-,14µM,-,-
COC(=O)[C@@]1(Cc2ccc(OC)cc2)[C@H]2c3cc(C(=O)N(C)C)n(Cc4cc(C)n(C)n4)c3C[C@H]2CN1C(=O)c1ccccc1,-,.,.,.,.
COc1ccc(C2NC(=O)N(C)C3=C2C(=O)N(c2ccccc2)C3)cc1 (stereo unspecified),.,.,-,.,.
COc1ccc(-c2nc(C#N)c(NCc3ccccc3Cl)o2)cc1,-,-,35µM,-,-
COc1ccc(NC(=O)c2oc3ccc(S(=O)(=O)N(C)C4CCCCC4)cc3c2C)cc1Cl,.,.,28µM,.,.
CCn1cc(S(=O)(=O)c2ccccc2)c(=O)c2cc(F)c(N3CCCC3)cc21,.,.,25µM,.,.
Cc1cc2n(n1)C(c1cccs1)Nc1ccccc1-2 (stereo unspecified),-,-,20µM,-,-
Cc1ccccc1-c1ccnc2c(-c3ccc(F)cc3)c(C)nn12,.,.,-,.,.
CCc1ccc(CNC(=O)c2sc3nc[nH]c(=O)c3c2C)cc1,.,.,-,.,.
O=C(NCC1CCCO1)c1cc(-c2ccccc2)nc2ccc(Br)cc12 (stereo unspecified),.,-,-,-,-
CC(=O)Nc1nonc1-c1nnc(SCC(=O)Nc2ccc(C)cc2C)n1C,.,.,-,.,.
COc1ccc(OC)c(S(=O)(=O)NCCc2sc(-c3ccc(C)cc3)nc2C)c1,.,.,-,.,.
SMILES,CBFb RUNX1 block,Rango complex inh,ClpP mod,MBNL1-CUG inh,Rango release inh
Cc1ccc(S(=O)(=O)c2cn(Cc3cccc(F)c3)c3cc(N4CCCC4)c(F)cc3c2=O)cc1,.,.,3.5µM,.,.
Cc1nn(CCCC(=O)Nc2cc(Oc3ccccc3)cc([N+](=O)[O-])c2)c(C)c1[N+](=O)[O-],-,-,25µM,-,-
CCn1c(-c2cc3c(C(F)(F)F)nn(C)c3s2)n[nH]c1=S,-,-,28.2µM,-,-
O=C(CCCCCN1C(=O)c2ccccc2C1=O)NCc1ccco1,-,-,18µM,-,-
COc1ccc(S(=O)(=O)N2CCCC2C(=O)Nc2nnc(-c3cccnc3)s2)cc1 (stereo unspecified),-,-,28µM,-,-
CSc1ccc(CN2CCC2(C)C(=O)NC2CCc3ccccc32)cc1 (stereo unspecified),.,.,-,.,.
Cc1ccc(NC(=O)N2CCN(c3nnc(C)c4c(C)n(-c5ccccc5)nc34)CC2)cc1Cl,.,.,-,.,.
O=c1/c(=C/c2ccco2)sc2n1CN(c1ccccc1)CN=2,-,-,25.1µM,?,-
Cc1ccc(Nc2nc(CSc3nnc(-c4cccnc4)n3-c3ccccc3C)cs2)cc1,-,-,28µM,-,-
CCCCNC(=O)C[C@@H]1C[C@@]2(C(=O)OC)CCCCC=C2N(CCC2=CCCCC2)C1=O,.,.,-,.,.
Cc1ccc(-n2c(=O)c3c4c(sc3n(Cc3cc(=O)n5ccccc5n3)c2=O)CCC4)cc1C,-,-,28µM!,.,-
CNC(=O)COc1ccccc1C(=O)Nc1ccc2c(c1)oc1ccccc12,-,-,4µM,-,-
N#CC1(NC(=O)CSc2n[nH]c(-c3ccccc3)n2)CCCCC1,.,-,14.1µM,.,-
CS(=O)(=O)N(CC(=O)N/N=C/c1cccc2c1OCCO2)c1ccccc1Br,-,-,?,-,-
COc1ccc(Cl)cc1NC(=O)Cn1c(=O)c(-c2ccccc2NC(C)=O)nc2ccccc21,.,.,-,.,.
CCOc1ccc2c(C)nc(NC3=NC(C)(C)C=C(C)N3)nc2c1,-,-,3.98µM,-,-
O=C(c1ccc(F)cc1)N1CCOCC1,-,-,-,-,-
Cc1ccc(-n2c(CCC(=O)O)ccc2-c2cccs2)cc1C,-,?,11.2µM!,-,-
O=C(Nc1ccc([N+](=O)[O-])cc1Cl)c1cc(Br)ccc1O,.,.,-,.,.
Cc1ccc(-n2ncc3c(=O)n(Cc4ccccc4C)cnc32)cc1C,.,.,-,.,.
O=c1[nH]c2ccccc2c(=O)n1Cc1ccccc1,-,-,35.5µM,-,-
CCC1CN(C(=O)N2CCC(C(=O)NCc3cccs3)CC2)c2ccccc2O1 (stereo unspecified),.,.,-,.,.
O=C(COC(=O)c1cccc2ccccc12)Nc1cccnc1Cl,-,-,15.8µM,.,-
COc1ccc(N2CCN(CCCNC(=O)c3nnc(Cc4ccccc4Cl)o3)CC2)cc1,.,.,-,.,.
COc1ccccc1/C=C/c1nc(C#N)c(NC2CCCCC2)o1,.,.,2.8µM,.,.
SMILES,CBFb RUNX1 block,Rango complex inh,ClpP mod,MBNL1-CUG inh,Rango release inh
CCOc1ccccc1-c1nnc2n1N=C(c1ccc(OC)cc1)CS2,-,.,.,.,.
CCOC(=O)c1snc(C(=O)NC2CCCCC2)c1N,-,-,?,-,-
CCCNC(=O)CN1C(=O)CSc2ccc(S(=O)(=O)N3CCC(C)CC3)cc21,.,.,-,.,.
Cc1ccc(Oc2ccc(S(=O)(=O)N3CCOCC3)cc2C(N)=O)c(-n2nc3ccccc3n2)c1,-,-,31.6µM,-,-
COc1ccc(-c2noc(CSc3nnc(Cc4ccccc4)n3-c3ccccc3)n2)cc1OC,.,.,-,.,.
Cc1ccc(NC(=O)CN2CCN(S(=O)(=O)c3cccs3)CC2)cc1S(=O)(=O)N(C)C,-,-,32µM,-,-
CC(C)CCn1c(SCc2c(F)cccc2Cl)nc2ccsc2c1=O,.,.,-,.,.
CCCn1cc(S(=O)(=O)c2ccccc2)c(=O)c2cc(F)c(N3CCCCCC3)cc21,.,.,28µM,.,.
N#Cc1nc(-c2ccccc2)oc1NCc1ccco1,-,-,-,?,-
COc1ccccc1N1CCN(C(=O)C(=O)c2c(C)n(C)c3ccccc23)CC1,.,-,-,-,-
CCCCn1cc(S(=O)(=O)c2ccc(OC)cc2)c(=O)c2cc(F)c(N3CCCC3)cc21,.,.,-,.,.

# Screening data deposited in PubChem by National Center for Advancing Translational Sciences (NCATS).
